Laboratory results reported in the supplement of paper PMC10849652.
The full data set covers some 7,900 targets. This sample favours those with a hit. About 0.6% of all pairs of compound and target were hits.

Assays:
Assay in all cases: log2 fold change, soluble protein after heating vs DMSO (PISA); higher = thermal stabilisation; K562 cells, 10 uM, 30 min; active = over 0.2 and 3.5 SD of the protein, either way, in both replicates (recomputed)
bafetinib = compound: Cc1ccc(NC(=O)c2ccc(CN3CC[C@H](N(C)C)C3)c(C(F)(F)F)c2)cc1Nc1nccc(-c2cncnc2)n1 [bafetinib]
Method in brief: (§1)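 K562 cells at 2×10^6 cells/mL were treated for 30 min with 10 μM compound, and aliquots were heated for 3 min over 48°C-58°C before pooling. Extraction used PBS with 0.5% NP-40 at 4°C, and soluble protein was the supernatant after 21,000xg for 90 min, measured by TMTpro 16plex LC-MS/MS with channel sums equalised. Thermal stability values, relative to control samples and from duplicates, are log2 fold changes.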

[1] = compound: Cc1cccc(CC(=O)N2CCc3c2ccc(-c2cn(C)c4ncnc(N)c24)c3F)n1
Method in brief: as §1

nilotinib = compound: Cc1cn(-c2cc(NC(=O)c3ccc(C)c(Nc4nccc(-c5cccnc5)n4)c3)cc(C(F)(F)F)c2)cn1 [nilotinib]
Method in brief: as §1

[2] = compound: Cc1nc(Nc2n[nH]c3c2CN(C(=O)N[C@H](CN(C)C)c2ccccc2)C3(C)C)c2sccc2n1
Method in brief: as §1

dasatinib = compound: Cc1nc(Nc2ncc(C(=O)Nc3c(C)cccc3Cl)s2)cc(N2CCN(CCO)CC2)n1 [dasatinib]
Method in brief: as §1

[3] = compound: Cc1ncc(-c2ccnc(Nc3ccc(S(C)(=O)=O)cc3)n2)n1C(C)C
Method in brief: as §1

[4] = compound: Cn1cc(-c2ccc3c(c2)CCN3C(=O)Cc2cccc(C(F)(F)F)c2)c2c(N)ncnc21
Method in brief: as §1

[5] = compound: Cn1cc(-c2ccc3nnc(C(F)(F)c4ccc5ncccc5c4)n3n2)cn1
Method in brief: as §1

tipifarnib = compound: Cn1cncc1[C@@](N)(c1ccc(Cl)cc1)c1ccc2c(c1)c(-c1cccc(Cl)c1)cc(=O)n2C [tipifarnib]
Method in brief: as §1

mubritinib = compound: FC(F)(F)c1ccc(/C=C/c2nc(COc3ccc(CCCCn4ccnn4)cc3)co2)cc1 [mubritinib]
Method in brief: as §1

[6] = compound: NC(=O)Nc1cc(-c2cccc(F)c2)sc1C(=O)N[C@H]1CCCNC1
Method in brief: as §1

[7] = compound: NC(=O)c1cnc(N[C@@H]2CCCC[C@@H]2N)nc1Nc1cccc(-n2nccn2)c1
Method in brief: as §1

[8] = compound: NC1(c2ccc(-c3nc4ccn5c(=O)[nH]nc5c4cc3-c3ccccc3)cc2)CCC1
Method in brief: as §1

[9] = compound: NCC(=O)Nc1ccc(-n2nc(C(F)(F)F)cc2-c2ccc3c(ccc4ccccc43)c2)cc1
Method in brief: as §1

entinostat = compound: Nc1ccccc1NC(=O)c1ccc(CNC(=O)OCc2cccnc2)cc1 [entinostat]
Method in brief: as §1

vorinostat = compound: O=C(CCCCCCC(=O)Nc1ccccc1)NO [vorinostat]
Method in brief: as §1

citarinostat = compound: O=C(CCCCCCNC(=O)c1cnc(N(c2ccccc2)c2ccccc2Cl)nc1)NO [citarinostat]
Method in brief: as §1

silmitasertib = compound: O=C(O)c1ccc2c(c1)nc(Nc1cccc(Cl)c1)c1ccncc12 [silmitasertib]
Method in brief: as §1

[10] = compound: O=C1NC(=O)C(c2cnc3ccccn23)=C1c1cn2c3c(cc(F)cc13)CN(C(=O)N1CCCCC1)CC2
Method in brief: as §1

[11] = compound: c1cc(OCCN2CCCCC2)cc(-c2n[nH]c3ccc(-c4nnc[nH]4)cc23)c1
Method in brief: as §1

Measured: log2 fold change

VPS28 (UniProt Q9UK41)
Sequence of UniProt Q9UK41 (Q9UK41 whole entry, looked up): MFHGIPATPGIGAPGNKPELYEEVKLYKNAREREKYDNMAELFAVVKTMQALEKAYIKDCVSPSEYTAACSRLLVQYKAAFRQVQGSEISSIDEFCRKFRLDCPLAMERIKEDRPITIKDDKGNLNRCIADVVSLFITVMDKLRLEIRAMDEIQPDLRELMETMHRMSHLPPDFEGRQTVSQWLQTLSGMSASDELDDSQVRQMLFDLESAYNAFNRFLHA
inactive: bafetinib -0.017 | [1] -0.021 | nilotinib -0.153 | [2] -0.063 | dasatinib -0.209 | [3] -0.019 | [4] 0.01 | [5] 0.006 | tipifarnib -0.051 | mubritinib 0.046 | [6] -0.059 | [7] -0.079 | [8] -0.177 | [9] -0.055 | entinostat 0.064 | vorinostat 0.052 | citarinostat 0.122 | silmitasertib 0.058 | [10] -0.001 | [11] -0.012

UGGT1 (UniProt Q9NYU2)
Sequence of UniProt Q9NYU2 (Q9NYU2 whole entry, looked up): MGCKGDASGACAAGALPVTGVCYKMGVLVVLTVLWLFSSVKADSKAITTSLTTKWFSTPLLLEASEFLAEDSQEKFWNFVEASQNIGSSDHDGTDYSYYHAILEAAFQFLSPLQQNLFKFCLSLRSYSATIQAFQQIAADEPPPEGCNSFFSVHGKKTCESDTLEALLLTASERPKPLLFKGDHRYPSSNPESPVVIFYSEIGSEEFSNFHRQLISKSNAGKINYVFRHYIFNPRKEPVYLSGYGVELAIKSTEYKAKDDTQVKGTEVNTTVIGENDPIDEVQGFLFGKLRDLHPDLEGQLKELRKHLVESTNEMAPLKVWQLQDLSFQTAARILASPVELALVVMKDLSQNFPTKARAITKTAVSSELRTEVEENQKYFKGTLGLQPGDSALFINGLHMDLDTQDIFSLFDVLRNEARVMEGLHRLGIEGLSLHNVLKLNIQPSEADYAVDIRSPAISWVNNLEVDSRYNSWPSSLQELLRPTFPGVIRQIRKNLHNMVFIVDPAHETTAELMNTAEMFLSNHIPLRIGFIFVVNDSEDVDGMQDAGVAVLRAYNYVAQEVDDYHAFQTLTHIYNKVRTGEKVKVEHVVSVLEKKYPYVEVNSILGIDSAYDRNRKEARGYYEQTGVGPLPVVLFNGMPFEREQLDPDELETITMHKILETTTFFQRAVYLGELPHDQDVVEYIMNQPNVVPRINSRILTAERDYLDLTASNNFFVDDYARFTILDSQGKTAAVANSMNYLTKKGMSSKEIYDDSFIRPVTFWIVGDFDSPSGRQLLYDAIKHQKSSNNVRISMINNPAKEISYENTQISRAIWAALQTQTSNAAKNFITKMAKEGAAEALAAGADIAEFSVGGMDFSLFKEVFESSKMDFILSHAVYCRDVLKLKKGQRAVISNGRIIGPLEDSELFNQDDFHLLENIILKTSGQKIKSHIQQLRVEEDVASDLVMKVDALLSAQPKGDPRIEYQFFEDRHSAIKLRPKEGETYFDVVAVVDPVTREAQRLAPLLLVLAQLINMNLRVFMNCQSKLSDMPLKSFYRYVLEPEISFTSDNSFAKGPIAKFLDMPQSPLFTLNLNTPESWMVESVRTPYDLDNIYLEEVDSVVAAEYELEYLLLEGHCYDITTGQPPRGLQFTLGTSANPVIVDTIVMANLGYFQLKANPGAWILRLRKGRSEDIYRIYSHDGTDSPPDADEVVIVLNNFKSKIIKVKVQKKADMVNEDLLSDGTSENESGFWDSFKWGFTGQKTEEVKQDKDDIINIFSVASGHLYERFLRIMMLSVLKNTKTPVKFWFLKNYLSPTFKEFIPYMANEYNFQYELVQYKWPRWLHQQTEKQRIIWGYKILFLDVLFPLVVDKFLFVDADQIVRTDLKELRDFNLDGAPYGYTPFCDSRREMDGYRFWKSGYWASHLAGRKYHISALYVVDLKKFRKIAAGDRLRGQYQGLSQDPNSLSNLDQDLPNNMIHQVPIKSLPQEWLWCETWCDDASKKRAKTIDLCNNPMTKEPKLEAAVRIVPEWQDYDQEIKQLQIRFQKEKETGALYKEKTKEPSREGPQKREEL
inactive: bafetinib -0.005 | [1] -0.007 | nilotinib -0.015 | [2] 0.016 | dasatinib -0.007 | [3] -0.036 | [4] -0.017 | [5] -0.001 | tipifarnib -0.026 | mubritinib -0.043 | [6] 0.028 | [7] -0.025 | [8] -0.06 | [9] 0.017 | entinostat -0.001 | vorinostat -0.004 | citarinostat 0.047 | silmitasertib 0.01 | [10] -0.025 | [11] -0.035

TNPO1 (UniProt Q92973)
inactive: bafetinib -0.104 | [1] 0.022 | nilotinib -0.037 | [2] -0.128 | dasatinib -0.067 | [3] -0.079 | [4] -0.034 | [5] 0.009 | tipifarnib -0.026 | mubritinib 0.005 | [6] 0.003 | [7] -0.039 | [8] -0.157 | [9] -0.06 | entinostat 0.044 | vorinostat 0.051 | citarinostat 0.033 | silmitasertib 0.025 | [10] -0.021 | [11] -0.066

XPO1 (UniProt O14980)
Sequence of UniProt O14980 (O14980 whole entry, looked up): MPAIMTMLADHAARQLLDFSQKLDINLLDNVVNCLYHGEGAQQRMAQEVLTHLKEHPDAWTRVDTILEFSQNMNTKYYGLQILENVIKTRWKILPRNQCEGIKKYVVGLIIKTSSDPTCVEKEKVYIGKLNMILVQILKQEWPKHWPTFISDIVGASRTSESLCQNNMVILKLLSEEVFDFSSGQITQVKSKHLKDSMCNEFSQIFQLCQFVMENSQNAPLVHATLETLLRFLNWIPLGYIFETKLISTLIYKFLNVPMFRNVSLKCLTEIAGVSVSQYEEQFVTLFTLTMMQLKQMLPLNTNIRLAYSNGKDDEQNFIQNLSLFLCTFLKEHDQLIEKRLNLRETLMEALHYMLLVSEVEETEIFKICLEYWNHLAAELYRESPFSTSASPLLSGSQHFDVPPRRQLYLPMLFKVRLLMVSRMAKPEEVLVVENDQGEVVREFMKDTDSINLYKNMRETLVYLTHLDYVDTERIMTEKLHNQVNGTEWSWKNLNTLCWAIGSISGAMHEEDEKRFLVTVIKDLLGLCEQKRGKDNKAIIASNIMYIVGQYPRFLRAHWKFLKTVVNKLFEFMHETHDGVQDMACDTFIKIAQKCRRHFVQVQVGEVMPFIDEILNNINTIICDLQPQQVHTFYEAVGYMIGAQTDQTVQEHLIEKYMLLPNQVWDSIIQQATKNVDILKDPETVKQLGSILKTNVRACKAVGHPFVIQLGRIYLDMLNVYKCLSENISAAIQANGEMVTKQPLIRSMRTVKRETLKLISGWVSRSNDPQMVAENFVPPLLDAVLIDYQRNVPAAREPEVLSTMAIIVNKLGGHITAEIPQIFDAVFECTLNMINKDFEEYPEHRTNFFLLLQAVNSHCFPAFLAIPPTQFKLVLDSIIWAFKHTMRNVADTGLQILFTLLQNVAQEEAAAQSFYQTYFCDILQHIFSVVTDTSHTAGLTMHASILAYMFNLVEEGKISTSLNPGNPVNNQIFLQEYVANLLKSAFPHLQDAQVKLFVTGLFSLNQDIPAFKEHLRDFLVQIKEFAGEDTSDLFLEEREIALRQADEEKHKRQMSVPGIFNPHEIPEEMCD
active: [8] -0.249
inactive: bafetinib -0.003 | [1] 0.042 | nilotinib -0.114 | [2] -0.037 | dasatinib -0.154 | [3] 0.001 | [4] 0.005 | [5] -0.008 | tipifarnib -0.159 | mubritinib 0.042 | [6] 0.034 | [7] -0.056 | [9] -0.026 | entinostat 0.082 | vorinostat 0.052 | citarinostat 0.092 | silmitasertib 0.025 | [10] 0.009 | [11] -0.054

TPM2 (UniProt P07951)
Sequence of UniProt P07951 (P07951 whole entry, looked up): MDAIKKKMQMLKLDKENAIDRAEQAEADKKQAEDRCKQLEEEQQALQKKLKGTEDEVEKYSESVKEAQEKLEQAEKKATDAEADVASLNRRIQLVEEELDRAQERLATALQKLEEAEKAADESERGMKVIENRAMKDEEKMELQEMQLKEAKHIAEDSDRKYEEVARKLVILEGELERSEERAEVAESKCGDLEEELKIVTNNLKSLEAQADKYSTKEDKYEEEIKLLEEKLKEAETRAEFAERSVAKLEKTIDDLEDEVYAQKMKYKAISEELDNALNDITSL
inactive: bafetinib 0.034 | [1] 0.003 | nilotinib 0.126 | [2] -0.097 | dasatinib 0.072 | [3] 0.064 | [4] -0.019 | [5] -0.015 | tipifarnib 0.086 | mubritinib 0.025 | [6] 0.119 | [7] 0.081 | [8] 0.157 | [9] 0.201 | entinostat 0.077 | vorinostat -0.077 | citarinostat 0.103 | silmitasertib -0.07 | [10] 0.162 | [11] 0.171

TOMM20 (UniProt Q15388)
Sequence of UniProt Q15388 (Q15388 whole entry, looked up): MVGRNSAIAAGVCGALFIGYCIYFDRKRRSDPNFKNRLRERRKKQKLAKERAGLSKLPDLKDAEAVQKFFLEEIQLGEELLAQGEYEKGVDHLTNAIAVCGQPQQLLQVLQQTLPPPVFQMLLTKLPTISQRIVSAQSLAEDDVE
inactive: bafetinib -0.194 | [1] -0.035 | nilotinib -0.002 | [2] -0.031 | dasatinib 0.039 | [3] 0.01 | [4] 0.003 | [5] 0.006 | tipifarnib -0.095 | mubritinib 0.017 | [6] 0.008 | [7] -0.034 | [8] -0.023 | [9] -0.131 | entinostat 0.01 | vorinostat 0.031 | citarinostat -0.088 | silmitasertib -0.006 | [10] -0.088 | [11] -0.01

TUBA4A (UniProt P68366)
inactive: bafetinib 0.038 | [1] -0.028 | nilotinib -0.011 | [2] 0.008 | dasatinib -0.102 | [3] -0.009 | [4] 0.047 | [5] 0.051 | tipifarnib -0.073 | mubritinib 0.073 | [6] 0.004 | [7] -0.02 | [8] -0.063 | [9] 0.028 | entinostat -0.024 | vorinostat 0.062 | citarinostat 0.031 | silmitasertib -0.065 | [10] -0.059 | [11] 0.009

XPO5 (UniProt Q9HAV4)
inactive: bafetinib -0.037 | [1] 0.036 | nilotinib -0.07 | [2] -0.118 | dasatinib -0.11 | [3] -0.054 | [4] 0.026 | [5] 0.004 | tipifarnib -0.071 | mubritinib 0.006 | [6] -0.025 | [7] -0.068 | [9] -0.074 | entinostat 0.046 | vorinostat 0.065 | citarinostat 0.068 | silmitasertib -0.003 | [10] -0.022 | [11] -0.042
active: [8] -0.234

VPS18 (UniProt Q9P253)
Sequence of UniProt Q9P253 (Q9P253 whole entry, looked up): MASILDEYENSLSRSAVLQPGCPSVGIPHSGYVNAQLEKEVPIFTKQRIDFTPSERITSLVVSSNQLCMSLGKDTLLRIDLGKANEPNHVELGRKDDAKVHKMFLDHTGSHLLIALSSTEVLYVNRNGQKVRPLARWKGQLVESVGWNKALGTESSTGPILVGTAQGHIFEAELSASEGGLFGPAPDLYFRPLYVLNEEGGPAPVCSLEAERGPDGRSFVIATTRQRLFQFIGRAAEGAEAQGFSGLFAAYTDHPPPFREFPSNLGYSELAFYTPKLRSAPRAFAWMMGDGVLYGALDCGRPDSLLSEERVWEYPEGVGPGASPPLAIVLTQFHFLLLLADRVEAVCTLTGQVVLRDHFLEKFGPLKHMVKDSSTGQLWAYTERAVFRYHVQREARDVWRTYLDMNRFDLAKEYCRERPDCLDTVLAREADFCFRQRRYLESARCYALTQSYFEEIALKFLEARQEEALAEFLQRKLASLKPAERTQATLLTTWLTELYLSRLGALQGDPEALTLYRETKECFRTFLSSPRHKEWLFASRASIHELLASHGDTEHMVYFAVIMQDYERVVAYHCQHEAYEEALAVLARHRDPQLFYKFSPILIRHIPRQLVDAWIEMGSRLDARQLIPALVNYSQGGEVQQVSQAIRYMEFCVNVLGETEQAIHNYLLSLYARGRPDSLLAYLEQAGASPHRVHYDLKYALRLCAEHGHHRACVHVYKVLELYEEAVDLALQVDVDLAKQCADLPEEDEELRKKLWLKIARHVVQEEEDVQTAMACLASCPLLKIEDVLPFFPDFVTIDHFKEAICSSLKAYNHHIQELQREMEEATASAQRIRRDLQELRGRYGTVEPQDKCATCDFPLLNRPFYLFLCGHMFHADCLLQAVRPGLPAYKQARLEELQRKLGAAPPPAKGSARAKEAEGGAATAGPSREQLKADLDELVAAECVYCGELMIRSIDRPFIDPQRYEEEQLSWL
inactive: bafetinib -0.097 | [1] 0.059 | nilotinib -0.052 | [2] -0.069 | dasatinib -0.194 | [3] -0.022 | [4] 0.086 | [5] 0.089 | tipifarnib -0.047 | mubritinib 0.088 | [6] 0.019 | [7] -0.13 | [8] -0.216 | [9] 0.079 | entinostat 0.08 | vorinostat 0.089 | citarinostat 0.009 | silmitasertib 0.005 | [10] 0.023 | [11] 0.005

U2AF2 (UniProt P26368)
inactive: bafetinib -0.019 | nilotinib -0.003 | dasatinib 0.018 | [3] 0.049 | [4] -0.011 | [5] -0.044 | tipifarnib 0.045 | mubritinib -0.051 | [6] -0.125 | [7] -0.021 | [8] 0.033 | [9] -0.051 | entinostat -0.031 | vorinostat -0.129 | citarinostat -0.014 | silmitasertib -0.049 | [10] 0.113 | [11] -0.09
active: [1] -0.241 | [2] -1.66

UGDH (UniProt O60701)
inactive: bafetinib 0.018 | [1] 0.062 | nilotinib -0.045 | dasatinib -0.043 | [3] -0.24 | [4] 0.151 | [5] 0.09 | tipifarnib -0.034 | mubritinib 0.202 | [6] -0.062 | [7] -0.124 | [8] -0.033 | [9] -0.095 | entinostat 0.064 | vorinostat -0.027 | citarinostat 0.145 | silmitasertib -0.102 | [11] 0
active: [2] -0.377 | [10] -0.31

USP15 (UniProt Q9Y4E8)
inactive: bafetinib -0.01 | [1] 0.047 | nilotinib -0.064 | [2] -0.082 | dasatinib -0.099 | [3] 0.005 | [4] 0.021 | [5] 0.044 | tipifarnib -0.081 | mubritinib 0.023 | [6] -0.017 | [7] -0.078 | [8] -0.185 | [9] -0.066 | entinostat 0.052 | vorinostat 0.044 | citarinostat 0.064 | silmitasertib 0.035 | [10] -0.016 | [11] -0.022

TTI1 (UniProt O43156)
inactive: bafetinib -0.006 | [1] 0.165 | nilotinib -0.036 | [2] -0.102 | dasatinib -0.076 | [3] 0.039 | [4] 0.085 | [5] 0 | tipifarnib -0.103 | mubritinib 0.095 | [6] -0.079 | [7] -0.093 | [8] -0.181 | [9] -0.022 | entinostat 0 | vorinostat 0.142 | citarinostat 0.028 | silmitasertib 0.062 | [10] 0.057 | [11] -0.099

UBA1 (UniProt P22314)
active: mubritinib 0.395
inactive: bafetinib 0.034 | [1] 0.187 | nilotinib -0.089 | [2] -0.062 | dasatinib -0.216 | [3] 0.062 | [4] 0.027 | [5] 0.121 | tipifarnib -0.235 | [6] -0.044 | [7] -0.112 | [8] -0.275 | [9] -0.101 | entinostat 0.159 | vorinostat 0.167 | citarinostat 0.125 | silmitasertib 0.018 | [10] -0.013 | [11] -0.028

XPNPEP3 (UniProt Q9NQH7)
Sequence of UniProt Q9NQH7 (Q9NQH7 whole entry, looked up): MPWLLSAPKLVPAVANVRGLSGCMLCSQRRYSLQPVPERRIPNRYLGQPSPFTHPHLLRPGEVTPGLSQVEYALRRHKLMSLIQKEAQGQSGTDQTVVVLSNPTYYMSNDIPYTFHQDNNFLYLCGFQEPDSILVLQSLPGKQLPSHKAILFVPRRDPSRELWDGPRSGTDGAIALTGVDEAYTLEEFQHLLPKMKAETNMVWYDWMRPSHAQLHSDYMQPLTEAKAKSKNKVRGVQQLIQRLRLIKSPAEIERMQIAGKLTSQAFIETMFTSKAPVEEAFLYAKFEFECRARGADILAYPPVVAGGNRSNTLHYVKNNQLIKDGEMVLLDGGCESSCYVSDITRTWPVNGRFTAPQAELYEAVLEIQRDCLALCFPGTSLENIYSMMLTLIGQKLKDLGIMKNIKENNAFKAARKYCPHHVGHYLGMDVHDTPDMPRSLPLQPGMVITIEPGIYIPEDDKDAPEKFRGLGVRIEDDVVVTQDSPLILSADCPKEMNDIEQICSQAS
inactive: bafetinib -0.06 | [1] 0.008 | nilotinib -0.034 | [2] 0.027 | dasatinib 0.021 | [3] -0.041 | [4] 0.092 | [5] -0.031 | tipifarnib -0.065 | mubritinib 0.02 | [6] 0.034 | [7] -0.007 | [8] -0.074 | [9] 0 | entinostat -0.024 | vorinostat -0.002 | citarinostat -0.007 | silmitasertib -0.004 | [10] -0.02 | [11] -0.022

WDR61 (UniProt Q9GZS3)
inactive: bafetinib -0.01 | [1] -0.033 | nilotinib -0.018 | [2] 0.029 | dasatinib 0.007 | [3] -0.075 | [4] 0.023 | [5] 0.012 | tipifarnib -0.01 | mubritinib 0.075 | [6] -0.013 | [7] -0.058 | [8] -0.102 | [9] -0.069 | entinostat -0.052 | vorinostat 0 | citarinostat 0.028 | silmitasertib -0.005 | [10] -0.045 | [11] -0.057
